Assay results: PubChem BioAssay (NCATS)
Several values for one entry are separate records, joined by “and”; a condition that tells them apart may be missing. Equal entries are not always repeated. Records with an inconclusive call do not appear. A number with no mark means an inactive call. Activity calls are given as the source filed them. Unless noted, calls follow the shape of the full dose curve.

Assay: qHTS assay for small molecule agonists of the antioxidant response element (ARE) signaling pathway (AID 651741; active = well fitted activation curve with a large enough effect in the signal ratio; the % refers to the signal ratio; also: potency is read from the fitted curve at half-maximal effect; as to activation: % of control where 0% means no effect)
Conditions: HepG2 ARE-bla reporter, beta-lactamase FRET ratio, 16 h; series mostly up to 96 µM
Procedure, shortened: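 Agonist activity is measured as ARE-driven beta-lactamase expression in a stable HepG2 reporter line, using 16 h compound treatment at 37 C and a FRET substrate fluorescence readout after 2 h.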

Compound | Potency
O=c1[nH]c(=O)n(Cl)c(=O)n1Cl | inactive
CC(C)Nc1ccc(Nc2ccccc2)cc1 | 47.3 µM (active)
N#CN | inactive
O=[N+]([O-])c1ccc(F)c([N+](=O)[O-])c1 | 42.2 µM (active)
Oc1cc(Cl)c(Cl)cc1Cl | 42.2 µM (active)
O=[N+]([O-])C(Br)(CO)CO | 54.5 µM (active)

Assay: qHTS assay for small molecule activators of the p53 signaling pathway (AID 651743; active = well fitted activation curve with a large enough effect in the signal ratio, not every such curve was filed as active; the % refers to the signal ratio; also: % of control where 0% means no effect)
Conditions: HCT-116 p53RE-bla, beta-lactamase FRET ratio, 16 h; activation: stronger effect = higher value
Procedure, shortened: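 A beta-lactamase reporter under p53 response element control, stably carried by HCT-116 cells, reported pathway activation. Test compounds were applied for 16 hours at 37 C, and fluorescence was measured 2 hours after adding the B/G FRET substrate.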

Compound | activation
O=C/C=C/c1ccccc1 | -1.3% and 1.6%
CC(C)CCON=O | -3.9%
O=C1C2CC=CCC2C(=O)N1SC(Cl)(Cl)Cl (stereo unspecified) | -1.26% and 18.6%
ClCC1CO1 (stereo unspecified) | -3.68%
C#CCN1CC(=O)N(COC(=O)C2C(C=C(C)C)C2(C)C)C1=O (stereo unspecified) | -4.17%
C[C@H]1CCC[C@H](O)CCCCCc2cc(O)cc(O)c2C(=O)O1 | -0.975%
CC(C)(C)c1cc(O)ccc1O | -3.68% and -3.53% and -5.7%

Assay: qHTS assay for small molecule disruptors of the mitochondrial membrane potential - 1 hr assay (AID 651754); also: nearly all actives have a fitted effect of over 35% in size; also: potency is read from the fitted curve at half-maximal effect
Conditions: series mostly up to 92.2 µM
Procedure, shortened: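 In this qHTS format, a 1 hr compound treatment of HepG2 cells precedes Mito-MPS staining, and membrane potential is judged from aggregate (red) against monomer (green) fluorescence intensity.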

Compound | Potency
O=C/C=C/c1ccccc1 | inactive
CC(C)CCON=O | inactive
O=C1C2CC=CCC2C(=O)N1SC(Cl)(Cl)Cl (stereo unspecified) | 26.6 µM (active) and 33.5 µM (active)
C[C@H]1CC[C@@H]2[C@@H](C)[C@H]3[C@H](C[C@H]4[C@@H]5CC=C6CC(O[C@@H]7O[C@H](CO)[C@H](O)[C@H](O[C@@H]8O[C@H](CO)[C@@H](O)[C@H](O)[C@H]8O)[C@H]7O[C@H]7O[C@@H](C)[C@H](O)[C@@H](O)[C@H]7O)CC[C@]6(C)[C@H]5CC[C@]34C)N2C1 (stereo partly specified) | 33.5 µM (active)
O=CC=O | inactive
O=C1CCO1 | inactive
Clc1ccccc1Cl | inactive
ClCC1CO1 (stereo unspecified) | inactive
C[C@H]1CCC[C@H](O)CCCCCc2cc(O)cc(O)c2C(=O)O1 | 33.5 µM (active)
Oc1cc(Cl)c(Cl)cc1Cl | 47.3 µM (active)
CC(C)(C)c1cc(O)ccc1O | inactive

Assay: qHTS assay for small molecule disruptors of the mitochondrial membrane potential - 5 hr assay (AID 651755); also: nearly all actives have a fitted effect of over 40% in size; also: potency is read from the fitted curve at half-maximal effect
Conditions: JC-1-type ratio dye; series mostly up to 92.2 µM
Procedure, shortened: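 Membrane-potential dye readout: red aggregate (540 ex/590 em) versus green monomer (490 ex/535 em) fluorescence after 30 min dye loading, following 5 hr compound exposure at 37C of overnight-plated HepG2 cells.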

Compound | Potency
O=C/C=C/c1ccccc1 | inactive
CC(C)CCON=O | inactive
O=C1C2CC=CCC2C(=O)N1SC(Cl)(Cl)Cl (stereo unspecified) | 23.7 µM (active) and 33.5 µM (active)
C[C@H]1CC[C@@H]2[C@@H](C)[C@H]3[C@H](C[C@H]4[C@@H]5CC=C6CC(O[C@@H]7O[C@H](CO)[C@H](O)[C@H](O[C@@H]8O[C@H](CO)[C@@H](O)[C@H](O)[C@H]8O)[C@H]7O[C@H]7O[C@@H](C)[C@H](O)[C@@H](O)[C@H]7O)CC[C@]6(C)[C@H]5CC[C@]34C)N2C1 (stereo partly specified) | 33.5 µM (active)
O=CC=O | inactive
O=C1CCO1 | inactive
CC(C)Nc1ccc(Nc2ccccc2)cc1 | 59.6 µM (active)
Clc1ccccc1Cl | inactive
ClCC1CO1 (stereo unspecified) | inactive
C[C@H]1CCC[C@H](O)CCCCCc2cc(O)cc(O)c2C(=O)O1 | 37.6 µM (active)
Oc1cc(Cl)c(Cl)cc1Cl | 47.3 µM (active)
CC(C)(C)c1cc(O)ccc1O | inactive
